Test results taken from PubChem BioAssay (EPA / NIEHS).
Where “and” joins values, the source holds several entries; their conditions need not be identical. Equal entries are not always repeated. Some compounds were tested as several samples or in several runs, with calls that do not always agree. Calls of active or inactive are those of the source. Rule for the calls: active = hit-call score of the fitted dose curve at least 0.9, where 1 is the maximum; inactive = score below 0.9.

Columns and labels:
[1] = read-out: Macrophage colony-stimulating factor (MCSF), CSF1 (gene 1435); assay: BSK_hDFCGF_MCSF: BioMAP Diversity Plus: hDFCGF Assay for Macrophage colony-stimulating factor (MCSF) Biomarker Activity (AID 2283060); conditions: primary human foreskin fibroblasts; actives raise or lower the signal
In short: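 Human foreskin fibroblast primary cultures; M-CSF measured by ELISA 24 hours after chemical dosing. Bidirectional fitting relative to DMSO, with overt cytotoxicity tracked by parallel SRB total-protein staining (0.1% SRB, 10% TCA fixation, 560 nm).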

[2] = BSK_hDFCGF_SRB: Viability Assessment in the BioMAP Diversity Plus: hDFCGF Assay (AID 2283061); conditions: primary human foreskin fibroblasts;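 note: cells exposed to compound for 24 h before the read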
In short: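 Human foreskin fibroblasts in 96-well plates were treated 24 h. Total protein was measured by 0.1% SRB staining after 10% TCA fixation, read at 560 nm. Data were fitted bidirectionally against DMSO.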

[3] = read-out: Monokine induced gamma interferon (MIG), CXCL9 (gene 4283); assay: BSK_hDFCGF_MIG: BioMAP Diversity Plus: hDFCGF Assay for Monokine induced gamma interferon (MIG) Biomarker Activity (AID 2283063); conditions: primary human foreskin fibroblasts; actives raise or lower the signal
In short: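 MIG/CXCL9 measured by ELISA 24 h after dosing primary human skin fibroblasts. Activity fitted in both directions against DMSO controls. Cytotoxicity was checked in parallel cultures by SRB staining read at 560 nm.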

[4] = read-out: Matrix Metallopeptidase 1 (MMP1), MMP1 (gene 4312); assay: BSK_hDFCGF_MMP1: BioMAP Diversity Plus: hDFCGF Assay for Matrix Metallopeptidase 1 (MMP1) Biomarker Activity (AID 2283064); conditions: primary human foreskin fibroblasts; actives raise or lower the signal
In short: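 Primary human foreskin fibroblasts exposed to chemicals for 24 h; MMP1 measured by ELISA. Cytotoxicity tracked by SRB staining in parallel cultures; bidirectional fit relative to DMSO.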

[5] = read-out: Vascular cell adhesion molecule 1 (VCAM1), VCAM1 (gene 7412); assay: BSK_hDFCGF_VCAM1: BioMAP Diversity Plus: hDFCGF Assay for Vascular cell adhesion molecule 1 (VCAM1) Biomarker Activity (AID 2283065); conditions: primary human foreskin fibroblasts; actives raise or lower the signal;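 for AC50: VCAM-1 protein level quantified by ELISA after 24 h chemical exposure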
In short: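 Human foreskin fibroblast primary cells dosed with chemical, VCAM-1 measured by ELISA at 24 h. Bidirectional curve fitting relative to DMSO as negative control/baseline.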

[6] = read-out: Plasminogen activator inhibitor-1 (PAI1), SERPINE1 (gene 5054); assay: BSK_hDFCGF_PAI1: BioMAP Diversity Plus: hDFCGF Assay for Plasminogen activator inhibitor-1 (PAI1) Biomarker Activity (AID 2283066); conditions: primary human foreskin fibroblasts; actives raise or lower the signal
In short: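 Human foreskin fibroblast primary cells, 24 h chemical exposure; PAI-1 measured by ELISA. Bidirectional fitting relative to DMSO; parallel cultures stained with SRB for total protein to flag overt cytotoxicity.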

[7] = read-out: Intercellular Adhesion Molecule 1 (ICAM1), ICAM1 (gene 3383); assay: BSK_KF3CT_ICAM1: BioMAP Diversity Plus: KF3CT Assay for Intercellular Adhesion Molecule 1 (ICAM1) Biomarker Activity (AID 2283067); conditions: primary human keratinocytes with fibroblasts; actives raise or lower the signal
In short: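 Human keratinocyte–foreskin fibroblast co-culture was treated for 24 h. Cell-surface ICAM-1 was quantified by ELISA, fitted bidirectionally relative to DMSO. Cytotoxicity was checked in parallel cultures by SRB total-protein staining.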

[8] = read-out: Interferon-gamma inducible Protein 10 (IP10), CXCL10 (gene 3627); assay: BSK_KF3CT_IP10: BioMAP Diversity Plus: KF3CT Assay for Interferon-gamma inducible Protein 10 (IP10) Biomarker Activity (AID 2283068); conditions: primary human keratinocytes with fibroblasts; actives raise or lower the signal
In short: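 Signal is secreted/surface IP-10 by ELISA in a human primary skin co-culture of keratinocytes and foreskin fibroblasts, taken 24 h post-dosing; DMSO served as negative control.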

[9] = BSK_KF3CT_SRB: Viability Assessment in the BioMAP Diversity Plus: KF3CT Assay (AID 2283069); conditions: primary human keratinocytes with fibroblasts;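 note: total protein by sulforhodamine B staining as a cytotoxicity measure; read 24 h after compound addition; fitted for both signal gain and loss against DMSO baseline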
In short: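 Human keratinocyte and foreskin fibroblast co-culture exposed to chemical for 24 h. Total protein measured in parallel cultures by 0.1% sulforhodamine B staining after 10% TCA fixation, read at 560 nm; bidirectional fit relative to DMSO.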

[10] = read-out: TIMP metallopeptidase inhibitor 1 (TIMP1), TIMP1 (gene 7076); assay: BSK_hDFCGF_TIMP1: BioMAP Diversity Plus: hDFCGF Assay for TIMP metallopeptidase inhibitor 1 (TIMP1) Biomarker Activity (AID 2283062); conditions: primary human foreskin fibroblasts; actives raise or lower the signal
In short: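 Human foreskin fibroblast primary cultures dosed for 24 h; secreted/surface TIMP-1 quantified by ELISA. Bidirectional curve fitting against DMSO baseline; cytotoxicity tracked in parallel cultures by SRB total-protein staining.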

Measured: AC50

CCN=C1C=CC(=C(c2ccc(N(CC)CC)cc2)c2ccc(N(CC)CC)cc2)c2ccccc21
inactive: [2] | [9]
active: [1] 1.37 µM and 1.28 µM | [2] 0.331 µM | [3] 1.73 µM and 1.47 µM | [4] 1.29 µM and 1.26 µM | [5] 1.42 µM and 854 nM | [6] 1.31 µM and 1.23 µM | [7] 3.19 µM and 3.16 µM | [8] 2.87 µM and 2.44 µM

OCC(F)(F)C(F)(F)C(F)(F)C(F)(F)C(F)(F)C(F)(F)C(F)(F)C(F)(F)CO
active: [1] 47.9 µM and 46.7 µM | [2] 38.3 µM and 54.8 µM | [10] 46.7 µM and 54.5 µM | [3] 44 µM and 45.1 µM | [4] 55.2 µM and 48.8 µM | [5] 42.5 µM and 21.8 µM | [6] 54.9 µM and 56.4 µM | [8] 35.2 µM | [9] 50.9 µM and 44.1 µM
inactive: [8]

O=C=NCc1cccc(CN=C=O)c1
inactive: [1] | [2] | [10] | [3] | [4] | [5] | [6] | [8] | [9]

O=S(=O)(O)CCC(F)(F)C(F)(F)C(F)(F)C(F)(F)C(F)(F)C(F)(F)C(F)(F)C(F)(F)F
active: [2] 54.3 µM and 24.7 µM | [4] 30 µM
inactive: [1] | [3] | [4] | [5] | [6] | [8] | [9]

C=CC(=O)OCCC(F)(F)C(F)(F)C(F)(F)C(F)(F)F
active: [1] 21 µM and 15 µM | [2] 8.28 µM | [3] 25.3 µM and 30.9 µM | [4] 14.5 µM and 18.3 µM | [5] 13.7 µM and 19.4 µM
inactive: [2] | [6] | [7] | [8] | [9]

CCN(CCO)S(=O)(=O)C(F)(F)C(F)(F)C(F)(F)C(F)(F)C(F)(F)C(F)(F)C(F)(F)C(F)(F)F
inactive: [4] | [7] | [9]
active: [1] 23.2 µM and 23.3 µM | [2] 21.9 µM and 2.95 µM | [3] 22.1 µM and 19.1 µM | [4] 50.1 µM | [5] 30 µM and 12.8 µM | [6] 37.2 µM and 25.4 µM | [8] 33.7 µM and 30 µM

CCN(CC)c1ccc(C=O)cc1
inactive: [1] | [2] | [10] | [3] | [4] | [5] | [6] | [8] | [9]

C[Si](Cl)(Cl)CCC(F)(F)C(F)(F)C(F)(F)C(F)(F)C(F)(F)C(F)(F)F
active: [1] 605 nM | [10] 739 nM | [3] 1.26 µM and 1.52 µM | [4] 1.18 µM | [5] 1.4 µM and 876 nM
inactive: [1] | [2] | [10] | [4] | [6] | [7] | [8] | [9]

C=CC(=O)OCC(F)(F)C(F)(F)C(F)(F)C(F)(F)C(F)(F)C(F)(F)C(F)(F)C(F)F
inactive: [2] | [10] | [4] | [6] | [7] | [8] | [9]
active: [1] 28.8 µM and 30 µM | [3] 26.9 µM and 30 µM | [5] 17 µM and 17.5 µM

CC(C)(C)c1cc(CCC(=O)NCCCCCCNC(=O)CCc2cc(C(C)(C)C)c(O)c(C(C)(C)C)c2)cc(C(C)(C)C)c1O
inactive: [1] | [2] | [10] | [3] | [4] | [5] | [6] | [8] | [9]

NC(=O)C(F)(F)C(F)(F)C(F)(F)C(F)(F)C(F)(F)C(F)(F)C(F)(F)F
inactive: [1] | [2] | [10] | [3] | [4] | [5] | [6] | [8] | [9]

O=C(c1ccccc1)c1ccc(O)cc1O
inactive: [1] | [2] | [10] | [3] | [4] | [5] | [6] | [8] | [9]

O=S(=O)(O)CCC(F)(F)C(F)(F)C(F)(F)C(F)(F)F
inactive: [1] | [2] | [10] | [3] | [4] | [5] | [6] | [8] | [9]

CCOC(C=C(C)CCC=C(C)C)OCC
active: [1] 32800 nM | [2] 33.2 µM | [10] 20000 nM | [3] 27.3 µM | [4] 32.4 µM | [5] 20 µM | [6] 20 µM | [8] 34.5 µM | [9] 34.8 µM

COC(F)(C(F)F)C(F)(F)F (stereo not given)
inactive: [1] | [2] | [10] | [3] | [4] | [5] | [6] | [7] | [8] | [9]
